From PubChem
Only some compounds are listed: those with a hit (about 4.1% of all), similar ones and a draw of the others.
TWEAK-Fn14 inh: TWEAK-Fn14 signaling inhibition. TWEAK-stimulated Fn14 reporter cells, luciferase luminescence, 8 h. inhibition, % at 10 µM. 2% of 360,000 active; in the data active = inhibition above about 50%
Shn3 inh set2: reduces Shn3 3'UTR luciferase signal in osteoblasts. Clone20 osteoblast Shn3 3'UTR firefly luciferase, 24 h. inhibition, % at 12.5 µM. 0.52% of 360,000 active;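 active = mean inhibition of at least 75% with every replicate also reaching 75%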;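 note: 0% = median of neutral control wells and 100% = pilot-screen positive control compound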
Peg3 prom inh-1: Peg3 promoter activity inhibition | AID 588405 | inhibition, % at 20 µM | 1.7% of 360,000 active | HeLa PEG-Prom luciferase reporter, luminescence, overnight;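 active = inhibition of at least 50% at 20 µM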
TRPM1 prom inh: MITF TRPM1 promoter inhibition in SK-MEL-5 cells. inhibition, % at 12.5 µM. 0.83% of 330,000 active. SK-MEL-5 TRPM1 promoter luciferase, 24 h;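 active = mean inhibition across replicates of 60% or more, whatever share of single replicates reaches that level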
LMP1 NFkB inh: Epstein-Barr LMP1 NF-kappaB reporter inhibition; inhibition, % at 12.5 µM; AID 504558; 0.69% of 350,000 active; LMP1-induced NF-kappaB luciferase reporter cells, luminescence; in the data active = inhibition above about 41%;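 note: 0% = neutral control wells and 100% = reference inhibitor control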
TROY NFkB inh: TROY signaling inhibition; Q293 LMP1-TROYcd NF-kB luciferase reporter, 4 h; inhibition, % at 10 µM; 0.98% of 360,000 active; AID 1347056;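 active = compounds whose plate-normalised and pattern-corrected inhibition of the luciferase reporter signal at the single screening dose is 50% or more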
Peg3 prom inh-2: confirmation of Peg3 promoter inhibitors; shares compounds with Peg3 prom inh-1; HeLa PEG-Prom luciferase reporter, luminescence, overnight; inhibition, % at 20 µM; 84% of 1,300 active;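 active = at 20 µM dose, 40% or more inhibition averaged across four replicates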
Active calls of the source: *.

Results for CCC(=O)N1CC(=O)Nc2ccc(Br)cc2C1c1ccccc1 (configuration not stated) ?
TWEAK-Fn14 inh: 1; Shn3 inh set2: -6; Peg3 prom inh-1: -11; TRPM1 prom inh: 11; LMP1 NFkB inh: -11; TROY NFkB inh: 8

Results for CS(=O)(=O)c1ccc(C2=C(CNC(=O)c3cccs3)[C@H]3CC[C@@H](C2)N3Cc2ccco2)cc1 ?
TWEAK-Fn14 inh: 17; Shn3 inh set2: -34; Peg3 prom inh-1: 10; LMP1 NFkB inh: -1; TROY NFkB inh: 11

Results for CP(=O)(O)CN1CCCCC1 ?
TWEAK-Fn14 inh: -6; Shn3 inh set2: 0; Peg3 prom inh-1: -1; TRPM1 prom inh: -3; LMP1 NFkB inh: 3; TROY NFkB inh: -27

How did COC(=O)C1=C(c2ccc(-c3ccccc3)c(F)c2)C[C@@H]2CC[C@H]1N2C(=O)NCc1ccco1 do in these assays?
TWEAK-Fn14 inh: 10; Shn3 inh set2: 3; Peg3 prom inh-1: 25; TRPM1 prom inh: 10; LMP1 NFkB inh: 11; TROY NFkB inh: 25

What do the screens show for `CNC(=O)Oc1cc2c(cc1C(C)(C)C)CCC2`?
TWEAK-Fn14 inh: -22; Shn3 inh set2: 4; Peg3 prom inh-1: 6; TRPM1 prom inh: -1; LMP1 NFkB inh: -7; TROY NFkB inh: 18

How did CC(C)(C)C(=O)c1cn(Cc2ccccc2)c2ccccc12 do in these assays?
TWEAK-Fn14 inh: 10; Shn3 inh set2: -16; Peg3 prom inh-1: 24; TRPM1 prom inh: -5; LMP1 NFkB inh: -1; TROY NFkB inh: 4

How did COc1ccc(NC2=NCCCS2)cc1OC do in these assays?
TWEAK-Fn14 inh: 34; Shn3 inh set2: 10; Peg3 prom inh-1: 13; TRPM1 prom inh: 1; LMP1 NFkB inh: 1; TROY NFkB inh: 19

How did O=Cc1cn(Cc2ccc([N+](=O)[O-])cc2)c2ccccc12 do in these assays?
TWEAK-Fn14 inh: 3; Shn3 inh set2: 15; Peg3 prom inh-1: 91*; TRPM1 prom inh: 7; LMP1 NFkB inh: 10; TROY NFkB inh: -1; Peg3 prom inh-2: 80*

What do the screens show for `COc1ccccc1-n1c(O)c(/C=N/N2CCCCC2)c(=O)n(-c2ccccc2OC)c1=S`?
TWEAK-Fn14 inh: -8; Shn3 inh set2: -19; Peg3 prom inh-1: 9; TRPM1 prom inh: 7; LMP1 NFkB inh: 0; TROY NFkB inh: 3

What do the screens show for `O=C1NCN(c2ccccc2)C12CCN(C(c1ccccc1)c1nnnn1-c1ccc3c(c1)OCCO3)CC2` (configuration not stated)?
TWEAK-Fn14 inh: 19; Shn3 inh set2: -3; Peg3 prom inh-1: 25; TROY NFkB inh: -2

How did Cc1cccc(C)c1-n1nnnc1C(c1ccccc1OC(F)(F)F)N1CCC(n2c(=O)[nH]c3ccccc32)CC1 (configuration not stated) do in these assays?
TWEAK-Fn14 inh: 33; Shn3 inh set2: 25; Peg3 prom inh-1: 52*; TROY NFkB inh: -9; Peg3 prom inh-2: 68*

What do the screens show for `CCN(CCNc1ccc([N+](=O)[O-])c2cccnc12)S(=O)(=O)c1ccccc1`?
TWEAK-Fn14 inh: -17; Shn3 inh set2: -11; Peg3 prom inh-1: 16; TRPM1 prom inh: -10; LMP1 NFkB inh: -6; TROY NFkB inh: -6

What do the screens show for `CCC(C)C1NC(=O)C(C(C)=O)=C1O` (configuration not stated)?
TWEAK-Fn14 inh: 0; Shn3 inh set2: 1; Peg3 prom inh-1: 7; TRPM1 prom inh: -3; LMP1 NFkB inh: 0; TROY NFkB inh: 2

Results for COc1cccc2c1C(=O)c1c(O)c3c(c(O)c1C2=O)CC(O)(C(C)=NO)CC3OC1CC(N)C(O)C(C)O1 (configuration not stated) ?
TWEAK-Fn14 inh: 6; Shn3 inh set2: 36; Peg3 prom inh-1: 99*; TRPM1 prom inh: 70*; LMP1 NFkB inh: 42*; TROY NFkB inh: 8; Peg3 prom inh-2: 99*

Results for CC1=CC(O)C(O)C2(C)C1CC1OC(=O)C(O)C3C(C)C(O)C4(O)OCC13C42 (configuration not stated) ?
TWEAK-Fn14 inh: -3; Shn3 inh set2: -15; Peg3 prom inh-1: 68*; TRPM1 prom inh: 11; LMP1 NFkB inh: -4; TROY NFkB inh: 15; Peg3 prom inh-2: 45*

What do the screens show for `CCc1ccccc1NC(=O)N1C[C@H]2C[C@@H](C1)c1cccc(=O)n1C2`?
TWEAK-Fn14 inh: -14; Shn3 inh set2: -10; Peg3 prom inh-1: -6; TRPM1 prom inh: -1; LMP1 NFkB inh: -3; TROY NFkB inh: -10

Results for S=P(Nn1cnnc1)(c1ccc(Br)cc1)c1ccc(Br)cc1 ?
TWEAK-Fn14 inh: 2; Shn3 inh set2: 10; Peg3 prom inh-1: 20; TRPM1 prom inh: 4; LMP1 NFkB inh: 2; TROY NFkB inh: 2

Results for COc1ccc(-n2nnnc2C(C2CC2)N2CCC(n3c(=O)[nH]c4ccccc43)CC2)cc1 (configuration not stated) ?
TWEAK-Fn14 inh: 28; Shn3 inh set2: -30; Peg3 prom inh-1: 58*; TROY NFkB inh: 19; Peg3 prom inh-2: 58*

How did O=C1NCN(c2ccccc2)C12CCN(C(c1ccnc3ccccc13)c1nnnn1Cc1ccccc1)CC2 (configuration not stated) do in these assays?
TWEAK-Fn14 inh: 4; Shn3 inh set2: 8; Peg3 prom inh-1: 18; TROY NFkB inh: 9

What do the screens show for `CCC(c1nnnn1-c1ccc2c(c1)OCCO2)N1CCC(n2c(=O)[nH]c3ccccc32)CC1` (configuration not stated)?
TWEAK-Fn14 inh: 29; Shn3 inh set2: 19; Peg3 prom inh-1: 79*; TROY NFkB inh: 30; Peg3 prom inh-2: 80*

How did COc1ccc(CNCCc2c(C)[nH]c3ccc(OC(F)(F)F)cc23)c(OC)c1 do in these assays?
TWEAK-Fn14 inh: 11; Shn3 inh set2: 90*; Peg3 prom inh-1: 99*; TRPM1 prom inh: 92*; LMP1 NFkB inh: 21; TROY NFkB inh: 12; Peg3 prom inh-2: 99*

How did O=C1CCCN1c1ccc(S(=O)(=O)O)cc1 (tested in a mixture with another compound) do in these assays?
TWEAK-Fn14 inh: -10; Shn3 inh set2: -16; Peg3 prom inh-1: 7; TRPM1 prom inh: 2; LMP1 NFkB inh: 14; TROY NFkB inh: 11

Results for O=C1NC(=S)N(c2ccccc2F)C(=O)/C1=C\c1cccs1 ?
TWEAK-Fn14 inh: 29; Shn3 inh set2: 37; Peg3 prom inh-1: 102*; TRPM1 prom inh: -2; LMP1 NFkB inh: 6; TROY NFkB inh: 17; Peg3 prom inh-2: 83*

What do the screens show for `CC(=O)OC1CC2(O)C3CCC4CC(O)CCC4(C)C3CCC2(C)C1C1=CC(=O)OC1` (configuration not stated)?
TWEAK-Fn14 inh: 85*; Shn3 inh set2: -24; Peg3 prom inh-1: 97*; TRPM1 prom inh: 71*; LMP1 NFkB inh: 72*; TROY NFkB inh: 46; Peg3 prom inh-2: 99*
